Shown are actives, neighbours in structure and some others; about 1.3% of the full set was active somewhere.
Phagocytosis inh: inhibitors of macrophage phagocytosis, primary screen, imaging, J774A.1 cells, IgG beads; J774A.1 macrophage IgG-bead phagocytosis; inhibition, % at 5 µM; 0.07% of 110,000 active; AID 1029, 2008;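 active = inhibition above the mean of the plate negative controls plus 5 SD, cut at about 13% in these data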;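 note: phagocytic index as fraction of beads internalized from green versus red external bead signal; plate controls were DMSO negative control for no effect and cytochalasin-D positive control for full effect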
SDO1 yeast rescue: growth rescue of sdo1-depleted yeast, primary screen, S. cerevisiae, bone marrow failure model; S. cerevisiae sdo1-depleted JHY4D growth rescue, OD600 30 h; stronger effect = higher value; pdr5 snq2 efflux-pump mutant strain; z-score at 10 µM; 0.21% of 140,000 active; AID 817, 2007;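 active = z-score above 3 at both the 24 hr and the 30 hr optical density reads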;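 note: z-score against mean and SD of all compound wells on the same plate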
Mac1 fbg inh: inhibitors of CD11b/CD18 adhesion to fibrinogen, primary screen, K562 cells, luminescence | Integrin beta-2 (Homo sapiens) + Integrin alpha-M (Homo sapiens), P05107+P11215 | ATPlite luminescence; Mn2+ added to activate the integrin | inhibition, % at 10 µM | 0.54% of 93,000 active;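 active = primary inhibition of 50% or more at 10 µM, then 40% or more on retest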
Target sequence (P05107 whole entry, looked up, other chains not shown): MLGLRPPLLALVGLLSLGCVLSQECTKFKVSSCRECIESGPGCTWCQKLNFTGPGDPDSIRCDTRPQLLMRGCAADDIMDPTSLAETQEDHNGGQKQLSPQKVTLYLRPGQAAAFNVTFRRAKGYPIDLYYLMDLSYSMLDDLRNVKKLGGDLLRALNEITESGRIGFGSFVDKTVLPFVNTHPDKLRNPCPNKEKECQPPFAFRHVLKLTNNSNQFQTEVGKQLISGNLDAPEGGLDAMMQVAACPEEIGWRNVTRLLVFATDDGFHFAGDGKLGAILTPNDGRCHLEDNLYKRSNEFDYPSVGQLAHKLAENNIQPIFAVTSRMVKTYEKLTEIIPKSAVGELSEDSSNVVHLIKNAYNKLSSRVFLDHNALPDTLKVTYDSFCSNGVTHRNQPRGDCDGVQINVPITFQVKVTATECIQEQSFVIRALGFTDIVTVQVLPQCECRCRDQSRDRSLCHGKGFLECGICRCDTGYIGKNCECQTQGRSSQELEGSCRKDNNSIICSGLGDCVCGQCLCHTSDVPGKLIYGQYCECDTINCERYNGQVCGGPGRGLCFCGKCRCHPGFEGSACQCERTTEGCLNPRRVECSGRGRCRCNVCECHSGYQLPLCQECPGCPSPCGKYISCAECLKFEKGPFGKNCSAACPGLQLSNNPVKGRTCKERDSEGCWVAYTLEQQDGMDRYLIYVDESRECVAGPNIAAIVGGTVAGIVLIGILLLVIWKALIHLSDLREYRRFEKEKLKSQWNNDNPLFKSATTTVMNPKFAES
MRP-1 activ: H69AR viability gain despite doxorubicin, primary screen, MRP-1 activator project, H69AR cells, CellTiter-Glo | 0.61% of 140,000 active | AID 799, 2007 | viability increase, % at 10 µM | viability rescue;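 active = viability gain under doxorubicin at or above a set limit, the compound median plus 3 SD, cut at about 4.7% in these data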;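 note: MRP-1 overexpressing cells given doxorubicin 25 µM after compound pretreatment; 18-22 h compound pretreatment then 72 h with doxorubicin before readout; 0% = doxorubicin-only wells and 100% = vehicle-treated cells without doxorubicin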
Mac1 fbg enh: enhancers of CD11b/CD18 adhesion to fibrinogen, primary screen, K562 cells, luminescence | Integrin beta-2 (Homo sapiens) + Integrin alpha-M (Homo sapiens), P05107+P11215 | ATPlite luminescence | activation, % at 10 µM | 0.07% of 93,000 active;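 active = 10 µM primary screen giving 50% or more activity, confirmed by 40% or more on retest at that dose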
MRP resist rev: reversal of MRP1-mediated doxorubicin resistance, primary screen, H69AR cells, doxorubicin co-treatment | H69AR cells + 2 uM doxorubicin, CellTiter-Glo, 72 h | differential viability (reversal), % at 10 µM | 0.04% of 85,000 active | AID 602, 2007;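 active = viability drop by adding the cancer drug above about 55%, with treated viability meeting a 40% cutoff, limit read from the data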;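 note: viability without doxorubicin minus viability with 2 µM doxorubicin for each compound; larger differential means the compound sensitizes cells more to doxorubicin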
Numbers without * were called inactive; nt = no result shown; [ ] = dose if it differs, or a comment.

SMILES	Phagocytosis inh	SDO1 yeast rescue	Mac1 fbg inh	MRP-1 activ	Mac1 fbg enh	MRP resist rev
O=C(COc1ccccc1)NCC(=O)N/N=C/c1ccco1	-4	0.52	nt	1	nt	nt
Cc1ccc(S(=O)(=O)N(C(=O)c2ccncc2)c2ccc(OC(=O)c3ccncc3)c3ccccc23)cc1	-12	0.05	nt	2	nt	nt
O=C1C(=O)c2c(C(=O)c3ccccc3)coc2-c2ccccc21	2	-2.9	59*	-2	0	1
Cc1ccc(S(=O)(=O)N2CCN(c3nc(C)c4c(c3C#N)CC(C)(C)OC4)CC2)cc1	0	-0.43	19	6.1*	-1	nt
CN1CC2([N+](=O)[O-])CC=C(OCCO)C([N+](=O)[O-])(C1)C2 (configuration not stated)	2	0.21	nt	-1	nt	nt
O=C(NCCc1ccccc1)C(=O)Nc1nccs1	-11	-0.49	nt	-2	nt	nt
O=C(CSC1=NS(=O)(=O)c2ccccc21)Nc1ccccc1	1	-1.2	72*	1	-6	-65
N#CC(=C1CCCC1)c1nc(-c2ccccc2)cs1	nt	-0.72	nt	0	nt	12
COc1ccc(NS(=O)(=O)c2cc(NC(=O)CNC(=O)c3ccc(C)s3)ccc2Cl)cc1	1	0.95	nt	14*	nt	nt
CCC(C)(C)NC(=O)/C=C/c1cccs1	-7	0.23	-9	-2	-1	nt
CC(C)(C)NC(NC(=O)Cc1ccccc1)C(Cl)(Cl)Cl (configuration not stated)	nt	0.37	nt	5.3*	nt	nt
COc1ccccc1-c1nnc(SC2CCc3ccccc3NC2=O)s1 (configuration not stated)	nt	-1.5	nt	6.3*	nt	1
Cc1ccc2nc(-c3ccccc3)cn2c1	nt	-0.16	69*	-1	-7	-2
COc1ccc(Cl)cc1C(=O)Nc1ccc2c(c1)OCO2	-1	-0.79	6	15*	-4	-6
CC(=O)NCCC(=O)Nc1nc(-c2cccs2)c(-c2cccs2)s1	3	0.39	1	0	31	nt
COc1ccc(N2C(=O)CC(N3CCC(O)(c4ccc(Br)cc4)CC3)C2=O)cc1 (configuration not stated)	-2	0.2	8	-1	4	10
N=C(N)SCc1nc2ccccn2c1Br	-12	0.36	0	7.9*	2	nt
O=C(Cn1c(=O)c2c(ncn2Cc2ccccc2)n(Cc2ccccc2)c1=O)N1CCc2ccccc21	-2	-1	-4	5.3*	9	16
Cc1nc(=O)c(-c2ccccc2)c(C)n1-c1ccc(S(N)(=O)=O)cc1	-3	0.1	9	6.8*	-1	9
CCCCCCn1ccc(=N)cc1	-1	1.4	56*	0	-5	-16
CCOC(=O)Cc1nnc2c(Nc3ccc(C)cc3)nc3nonc3n12	-1	0.5	2	-3	0	-10
CCOC(=O)C1=C(C)OC(N)=C(C#N)C1c1ccsc1 (configuration not stated)	0	1	9	1	-2	-12
COc1ccc(N2CCN(C(=O)CN3CCN(C(c4ccccc4)c4ccccc4)CC3)CC2)cc1	-7	-1.6	nt	-3	nt	nt
O=C(Nc1cc(C(F)(F)F)ccc1N1CCOCC1)c1ccccc1	-1	-0.87	19	0	-1	nt
C/C(=N\NC(=O)c1cccc(S(=O)(=O)Nc2cccc(Cl)c2)c1)c1cccs1	8	0.3	-16	5.6*	-2	nt
SMILES	Phagocytosis inh	SDO1 yeast rescue	Mac1 fbg inh	MRP-1 activ	Mac1 fbg enh	MRP resist rev
COC(=O)c1c(-c2ccc(C)cc2)csc1NC(=O)Cc1ccc(OC)c(OC)c1	-3	0.16	54*	-1	-4	nt
COc1ccc(C(=O)CSc2nc3nc(C)cc(C)c3c(=O)[nH]2)cc1OC	nt	nt	nt	nt	nt	11
Cc1ccc2nc(-c3cccc(N)c3)oc2c1	1	-0.08	59*	-1	-3	5
Cc1nn(-c2cccc(Cl)c2)c2nc(C(F)(F)F)[nH]c(=O)c12	-6	-1.2	102*	-3	-8	nt
CCc1cc2c(=O)c(-n3cnc4ccccc43)coc2cc1O	-1	0.16	-1	0	-1	-16
Cc1ccc(C)c(S(=O)(=O)C(C#N)c2nc3ccccc3nc2N2CCOCC2)c1 (configuration not stated)	0	-1.3	95*	-2	-10	16
N#Cc1c(C(F)(F)F)cc(-c2ccc(Cl)cc2)[nH]c1=O	0	-0.01	104*	-1	-11	nt
O=C(CSc1nc2ccc([N+](=O)[O-])cc2[nH]1)NC1CCCCCC1	-4	-0.99	102*	-3	-9	nt
Cc1cc(Br)ccc1NC(=O)CNC(=O)CN1C(=O)NC2(CCCCCC2)C1=O	-1	0.24	-8	7.5*	0	2
Cc1cc(C(=O)CN2C(=O)NC3(CCCc4sccc43)C2=O)c(C)n1-c1ccccc1 (configuration not stated)	3	-0.49	nt	4.8*	nt	nt
CC(SCC(=O)NC12CC3CC(CC(C3)C1)C2)C(=O)O (configuration not stated)	-5	0.8	nt	-2	nt	nt
Cc1noc(C)c1COc1ccc(C(=O)OCC(=O)NC2CCCCC2C)cc1 (configuration not stated)	0	-0.64	7	-1	-3	15
N#C/C(=C(/O)c1ccco1)c1nc2ccccc2s1	-3	0.53	52*	0	-8	nt
COc1cc(C(=O)N2CCN(c3ncnc4sc(C)c(C)c34)CC2)cc(OC)c1OC	2	0.27	60*	-1	-12	22
Oc1ccc(/C=N/n2c3ccccc3c3ccccc32)cc1	1	-1.8	-5	-3	3	nt
CC(Sc1nc2ccccc2s1)C(=O)NC1CCCc2ccccc21 (configuration not stated)	-4	-1.5	7	-1	3	nt
Cc1cccc2nc(CSC(=N)N)c(Br)n12	-5	0.11	2	2	-2	nt
Nn1c(SC/C=C/c2ccccc2)nnc1-c1ccco1	-2	0.47	-2	-3	4	13
Cc1cc2n(n1)C(c1ccccc1)CC(c1ccc(Br)cc1)=N2 (configuration not stated)	-5	-0.33	nt	5.5*	nt	nt
Cc1ccc(C(=O)NC(=S)Nc2ccc(Oc3ccc(Cl)cc3)cc2)cc1	nt	-0.66	nt	-2	nt	nt
CCn1nc(C)c(NC(=O)/C=C/c2ccc(OC)c(COc3ccc(Cl)cc3Br)c2)c1C	nt	-0.93	nt	7.2*	nt	12
CCCCCCCCC[n+]1cccc2c3ccccc3ccc21	-2	-2.4	106*	-6	-10	nt

Screens: PubChem, several laboratories
